# Screens from PubChem BioAssay.
# PLK1 PBD inh: PLK1 (human) polo-box domain binding inhibition; P53350; Plk1 PBD binding of FITC phosphopeptide, fluorescence polarization; AID 720504; actives 2.8% (n = 360,000); Potency, µM, hits mostly inhibitors; also: series mostly up to about 57 µM; nearly all actives have a fitted effect of over 65% in size
# USP2a inh: USP2a (human) protease inhibition; USP2 core, Ub-CHOP2 coupled fluorogenic reporter, 485/531; Potency, µM (series often up to 38.3 µM), hits mostly inhibitors; actives 0.01% (n = 330,000); AID 463254
#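 USP2 core (10nM final) preincubated 30min RT with compound in 20mM Tris-HCl pH 8.0, 2mM CaCl2, 2mM beta-mercaptoethanol, 0.05% CHAPS; 25nM Ub-CHOP2 plus 25nM reporter substrate added, fluorescence (Ex485/Em531) read after 60min.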
# FBPA coupling cs: coupling enzyme interference in Giardia aldolase counter-screen; actives 0.67% (n = 290,000); AID 2472; activity change, negative = inhibition, % at 58.2 µM, hits read low; coupling enzyme system counterscreen, AmpLite Red fluorescence; in the data active = activity change below about -30%
#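 Coupling enzymes only (glyceraldehyde-3-phosphate) + compound, at 57.5 uM final, 10 min RT; add substrate/coupling/AmpLite Red mix, 20 min RT; fluorescence ex 525/em 598 nm. Actives flag coupling-system interference.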
# USP1 inh: inhibitors of human USP1/UAF1 deubiquitinase; recombinant USP1/UAF1, Ub-Rhodamine cleavage fluorescence; Potency, µM (top dose mostly 57.1 µM), most hits filed as inhibitors; actives 0.23% (n = 390,000); AID 743255; also: nearly all actives have a fitted effect of over 60% in size
# Target sequence (O94782 whole entry, looked up): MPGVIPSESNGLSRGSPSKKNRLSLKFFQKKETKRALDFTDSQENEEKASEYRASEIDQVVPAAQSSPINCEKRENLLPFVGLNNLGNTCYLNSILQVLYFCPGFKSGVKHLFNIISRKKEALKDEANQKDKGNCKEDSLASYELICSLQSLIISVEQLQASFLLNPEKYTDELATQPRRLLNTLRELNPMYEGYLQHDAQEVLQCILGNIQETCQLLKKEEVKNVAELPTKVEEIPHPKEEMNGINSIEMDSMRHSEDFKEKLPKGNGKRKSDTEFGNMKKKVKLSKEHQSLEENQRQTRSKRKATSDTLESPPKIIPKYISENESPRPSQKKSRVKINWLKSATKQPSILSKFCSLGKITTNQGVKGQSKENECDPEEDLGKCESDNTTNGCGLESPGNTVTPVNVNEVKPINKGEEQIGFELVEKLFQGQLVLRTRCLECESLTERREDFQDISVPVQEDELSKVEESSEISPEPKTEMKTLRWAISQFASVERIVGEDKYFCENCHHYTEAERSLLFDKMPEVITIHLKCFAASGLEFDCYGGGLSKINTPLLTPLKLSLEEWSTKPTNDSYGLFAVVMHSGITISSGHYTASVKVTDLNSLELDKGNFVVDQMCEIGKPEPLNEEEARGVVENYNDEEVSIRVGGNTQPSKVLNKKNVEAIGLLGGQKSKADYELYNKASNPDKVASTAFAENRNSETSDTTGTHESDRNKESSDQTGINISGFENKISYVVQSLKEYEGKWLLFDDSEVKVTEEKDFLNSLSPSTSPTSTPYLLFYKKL
#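 USP1/UAF1 complex at 1 nM was preincubated with compound for 15 min at room temperature, then Ub-Rho substrate (150nM final) was added. Fluorescence (480/540 nm) was read kinetically, 6 reads every 60 seconds.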
# GALK inh: blocks human galactokinase activity | actives 0.007% (n = 270,000) | Potency, µM (highest dose often 57.5 µM), most hits filed as inhibitors | Purified GALK, Kinase-Glo residual ATP luminescence | P51570
#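 Compounds were pin-transferred into ATP buffer (35 uM final), then GALK plus galactose (5 nM, 100 uM final) was added. After 1 h at room temperature, Kinase-Glo Plus was added and luminescence read after 10 min.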
# VDR inhibitor: vitamin D3 receptor (human) inhibition | P11473 | VDR-SRC2-3 peptide fluorescence polarization, 2 h | Potency, µM, usual class: inhibitors | actives 0.93% (n = 400,000)
#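 VDR–SRC2-3 interaction, FP format. Cmpds 23 nl via pintool, brief spin, 2 h ambient incubation.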
# Numbers stand for hits; i = inactive; ? = inconclusive; nt = no result shown. This is a sample that favours compounds with a hit; in the whole collection about 3.2% have one here. Unless noted, calls follow the shape of the dose curve; as a rule, active = well fitted curve in the direction sought with a large enough effect; inconclusive = small, poorly fitted or top-dose-only effect, or another doubt; inactive = no such curve, though single readings can be large; an effect the other way counts as inactive or inconclusive.
SMILES,PLK1 PBD inh,USP2a inh,FBPA coupling cs,USP1 inh,GALK inh,VDR inhibitor
O=C(O)c1ccc(N/N=C/c2cn(Cc3ccc(F)cc3)c3ccccc23)cc1,24µM,i,i,i,i,?
O=C(Nc1ccc(S(=O)(=O)Nc2nccs2)cc1)c1ccc(N2C(=O)c3ccccc3C2=O)cc1,i,?,i,i,i,i
Nc1c(C(=O)N/N=C/c2ccc(Cl)cc2)cnn1-c1ccccc1,i,i,i,i,i,i
CCCC(=O)NC(c1cccs1)c1cc([N+](=O)[O-])c2cccnc2c1O (stereo unspecified),i,i,-32,i,i,i
CN[C@@H]1[C@H](O[C@@H]2O[C@H](CO)[C@@H](N)[C@H](O)[C@@H]2O)O[C@H]2C[C@@H](N)[C@@H](O[C@H]3[C@@H](O)[C@H](O)[C@H](N)C[C@@H]3N)O[C@H]2[C@H]1O,nt,nt,i,nt,nt,i
Cc1ccccc1NC(=O)Nc1ccccc1C(N)=O,27µM,i,i,i,i,i
Fc1ccccc1Nc1nc(Cl)nc(Cl)n1,19µM,i,i,i,i,71µM
O=C1CCCN1CCC(=O)N1CCCC(Nc2ccc(F)cc2)C1 (stereo unspecified),i,i,nt,i,i,i
CNc1cc(CSC)nc(SCc2ccc(Cl)c(Cl)c2)n1,i,i,nt,i,i,i
Cc1ccc2c(c1)[nH]c1c(=O)n(Cc3ccco3)cnc12,27µM,i,i,i,nt,?
C=CCNc1nc(Nc2ccccc2F)nc(OCC)n1,i,i,i,i,i,i
Nc1nc(Cl)nc2ccc(Br)cc12,16.8µM,i,i,i,i,i
CCCCCCSc1ccc(-c2nc3ccccn3c2NCCCC)cc1,i,i,nt,i,nt,i
Cc1cccc(NC(=O)c2cc(NC(=O)C3CC=CCC3C(=O)O)ccc2N2CCOCC2)c1 (stereo unspecified),i,i,i,i,i,i
CCOc1ccc(Nc2nc3cc(S(=O)(=O)N(CC)CC)ccc3o2)cc1,5.3µM,i,i,i,i,79µM
COc1cc(OC)cc(-c2nc3ccccc3c(=O)n2OC(=O)c2ccccc2C)c1,i,i,i,i,i,i
COc1ccccc1N1C(=O)C(=O)N(C)C1=O,i,nt,nt,i,nt,i
COc1cc(CNc2ccc(C(=O)O)cc2)cc(Br)c1OCC(=O)NC(C)(C)C,i,i,i,i,i,i
Cc1cccc(C(=O)O/N=C(\c2ccccc2)c2cccnc2)c1,i,i,i,i,nt,i
Oc1c(CN2CCOCC2)cc(CN2CCOCC2)c(O)c1O,1.7µM,nt,nt,?,nt,20µM
Clc1cccc(CNc2ccn3nc(-c4cccc(OCc5ccccc5)c4)cc3n2)c1,i,nt,nt,nt,nt,nt
CCOc1cc(N2CCOCC2)c(OCC)cc1NC(=O)c1ccc(C)cc1,i,i,-31,i,i,i
Fc1ccccc1/C=C1\CCCC2=C1NC(=S)NC2c1ccccc1F (stereo unspecified),19µM,i,i,i,i,i
Cc1cccc(N2C(S)=C(C#N)C(=O)NC23CCCCC3)c1,i,i,i,i,nt,45µM
CC(=O)Nc1ccc(S(=O)(=O)N2CCN(S(=O)(=O)N3CCCCC3)CC2)cc1,i,i,i,i,i,i
SMILES,PLK1 PBD inh,USP2a inh,FBPA coupling cs,USP1 inh,GALK inh,VDR inhibitor
O=[N+]([O-])c1ccc(NC(=S)N2CCN(c3ccc(F)cc3)CC2)cc1,i,i,i,i,i,i
COc1ccc(S(=O)(=O)n2[nH]c(=O)c(CCO)c2C)c([N+](=O)[O-])c1,13µM,i,i,i,i,i
COc1ccccc1/C=C1/C(=O)N(c2ccc([N+](=O)[O-])cc2)N=C1C,1.89µM,i,i,i,i,?
CC1CCC2C(=O)OC(CN=[N+]=[N-])CN2C1c1ccc(Br)cc1 (stereo unspecified),nt,nt,i,nt,nt,nt
CCn1c(SCC(=O)Nc2cccc(OC)c2)nc2ccccc2c1=O,i,i,i,i,i,i
Cc1ccoc1C(=O)N1CCCCC1C(=O)O (stereo unspecified),15µM,i,i,i,i,?
CS(=O)(=O)c1ccc(Cl)c(NC(=O)Cc2c(F)cccc2Cl)c1,i,i,i,i,i,i
COc1ccc(NC(=S)Nn2cnnc2)c(OC)c1,21µM,i,nt,i,i,?
CCCn1c(SCCN2C(=O)c3ccccc3C2=O)n[nH]c1=O,i,i,i,i,i,i
